Data from PubChem BioAssay (NCATS).
The source made the active and inactive calls. Calls come from the whole dose curve; as a rule, active = well fitted curve in the direction sought with a large enough effect; inconclusive = small, poorly fitted or top-dose-only effect, or effect the other way, or another doubt; inactive = no such curve, though single readings can be large or run the other way.

Assay: Inducers of the Endoplasmic Reticulum Stress Response (ERSR) in human glioma: Validation (AID 504836)
Details: human glioma cells, ER stress response reporter; series mostly up to 38.3 µM
Description: Primary protein unfolding takes place for many diseases, including diabetes and hypoxia, , and triggers a reaction in the cells called ER stress response (ERSR). ). ERSR is designed as a repair mechanism, but ultimately leads to cell death via apoptosis if conditions triggering protein unfolding persist (1). The molecular clue to ERSR activation is the enhancement of the expression of key molecular chaperones, including the glucose regulated protein (GRP) 78. GRP78 is the main sensor for protein folding and the main actuator of the ERSR.
In a collaboration between the Southern Research Institute and the NIH Chemical Genomics Center, a cell based screen was developed that reliably uses GRP78 as a sensor to identify small molecules as inducers of ERSR. In resting conditions, GRP78 binds proteins and acts as a natural repressor. Once unfolded proteins are present in the ER, GRP78 releases some of the repressors and binds to the unfolded proteins. The release of the repressors executes the ERSR program. Using a human glioma cell line in a miniaturized, luminescent format, a high-throughput screen was developed to identify actuators of the ERSR.
(1) Soboloff, J. and S. A. Berger (2002). "Sustained ER Ca2+ depletion suppresses protein synthesis and induces activation-enhanced cell death in mast cells." J Biol Chem 277(16): 13812-20.
NIH Chemical Genomics Center [NCGC]
NIH Molecular Libraries Probe Centers Network [MLPCN]
Assay Submitter (PI): Maurizio Grimaldi, Southern Research Institute
Stable transfected human glioma cell line, U87-MG, are dispensed at density 1000 cells/well into Greiner white solid bottom 1536-well assay plates. Compounds are transferred via Kalypsys pin tool equipped with 1536-pin array (10nl slotted pins, V&P Scientific, San Diego, CA). The assay plates will be incubated for 16 hours and developed by adding appropriate quantities of the Promega Bright Glo reagent. The plates will be incubated at room temperature for 10 minutes prior to being transferred into a ViewLux high-throughput CCD imager (PerkinElmer), wherein end-point measurements of luminescence are acquired.

Row | Structure (SMILES) | outcome
1 | NC1(C(=O)O)CCCCC1 | inactive
2 | Cc1ccc([N+](=O)[O-])cc1S(=O)(=O)N(C)C | inactive
3 | COc1cc(CNC(=O)CCCCCCC(C)C)ccc1O | inactive
4 | O=c1cc(N2CCOCC2)oc2c(-c3ccccc3)cccc12 | inactive
5 | Cc1cc2c(cc1Cl)N(C(=O)Nc1ccnc3ccccc13)CC2 | inactive
6 | NC1C=CC=C(C(=O)O)C1 (stereo not given) | inactive
7 | Brc1c(Br)c(Br)c2n[nH]nc2c1Br | inactive
8 | O=C(O)c1cc2cc(Cc3cccnc3)ccc2o1 | inactive
9 | O=C(O)c1cc2cc(F)ccc2[nH]1 | inactive
10 | CCCC(=O)NCCc1c2n(c3ccc(OC)cc13)CCCc1ccccc1-2 | inactive
11 | CC1=C(/C=C/C(C)=C/C=C/C(C)=C\C(=O)O)C(C)(C)CCC1 | inactive
12 | COc1ccc(-c2cc3ncc(C)n3c(Nc3ncccc3C(N)=O)n2)cc1OC | inactive
13 | CCCN(CCc1ccccc1)C1CCc2c(O)cccc2C1 (stereo not given) | inactive
14 | CSC(=N)N | inactive
15 | NC(=O)c1cc[n+](CC2=C(C(=O)O)N3C(=O)[C@@H](NC(=O)[C@@H](c4ccccc4)S(=O)(=O)[O-])[C@H]3SC2)cc1 | inactive
16 | CN1CC(O)C(O)C(O)C1CO (stereo not given) | inactive
17 | O=c1cc(-c2ccccc2F)[nH]c2cc3c(cc12)OCO3 | inactive
18 | CN=C(N)NCCC[C@H](N)C(=O)O | inactive
19 | O=C1NC(=O)/C(=C/c2ccc3c(c2)OC(F)(F)O3)S1 | inactive
20 | C[C@@H](NC(=O)/C(C#N)=C/c1ccc(O)c(O)c1)c1ccccc1 | inactive

Row | Structure (SMILES) | outcome
21 | Nc1nc(OCc2ccccc2)c2[nH]cnc2n1 | inactive
22 | CN1CCC2(CCN3CCc4c(oc5ccccc45)C3C2)N(C)C1=O (stereo not given) | inactive
23 | CCCCCCCCCCCCCCSCC(=O)O | inactive
24 | OC[C@H]1O[C@@H](n2cnc3cncnc32)[C@H](O)[C@@H]1O | inactive
25 | O=C(O)C1CCNCC1 | inactive
26 | COc1cc(C(O)C(=O)O)ccc1O (stereo not given) | inactive
27 | N[C@@H](Cc1cnc[nH]1)C(=O)O | inactive
28 | Cn1ncc(S(=O)(=O)Cc2ccccc2)c(Br)c1=O | inactive
29 | CCCCC#Cc1nc(NC)c2ncn([C@@H]3O[C@H](CO)[C@@H](O)[C@H]3O)c2n1 | inactive
30 | CC(C)NCC(O)COc1ccc(CC(N)=O)cc1 (stereo not given) | inactive
31 | C=C1C[C@@]23CC[C@H]4[C@@](C)(CCC[C@@]4(C)C(=O)OC4OC(CO)C(O)C(O)C4O)[C@@H]2CC[C@]1(OC1OC(CO)C(O)C(O)C1OC1OC(CO)C(O)C(O)C1O)C3 (stereo not given in full) | inactive
32 | COc1ccc(/C=C/C(=O)Nc2ccccc2C(=O)O)cc1OC | inactive
33 | NCCCCC(=O)O | inactive
34 | O=C(O)CCC(=O)N1CCCC1C(=O)O (stereo not given) | inactive
35 | CO/N=C(\C(=O)N[C@@H]1C(=O)N2C(C(=O)O)=C(COC(C)=O)CS[C@H]12)c1csc(N)n1 | inactive
36 | NCC(O)C1CCCCCCC1 (stereo not given) | inactive
37 | CN(C)CCCc1cc(C(=O)Nc2ccc(-c3ccncc3)cc2)ccc1O | inactive
38 | O=C(O)CC1CC(c2ccccc2)=NO1 (stereo not given) | inactive
39 | C#CC(N)CCC(=O)O (stereo not given) | inactive
40 | O=C1c2c(O)cc(O)cc2OC(c2ccc(O)c(O)c2)C1O (stereo not given) | inactive
